The full list was thinned out, with hits kept by preference.
ST2 IL33 inh = inhibitors of human ST2 (IL1RL1) binding to IL-33, primary screen, biochemical, AlphaLISA | AlphaLISA ST2-Fc/biotin-IL-33 interaction, 1 h | inhibition, % for hits at 17 µM | 78,000 tested, 2.3% active | Interleukin-1 receptor-like 1 (Homo sapiens), Q01638 | AID 1259354, 2018; in the data active = inhibition above about 30%
Target sequence (Q01638 whole entry, looked up): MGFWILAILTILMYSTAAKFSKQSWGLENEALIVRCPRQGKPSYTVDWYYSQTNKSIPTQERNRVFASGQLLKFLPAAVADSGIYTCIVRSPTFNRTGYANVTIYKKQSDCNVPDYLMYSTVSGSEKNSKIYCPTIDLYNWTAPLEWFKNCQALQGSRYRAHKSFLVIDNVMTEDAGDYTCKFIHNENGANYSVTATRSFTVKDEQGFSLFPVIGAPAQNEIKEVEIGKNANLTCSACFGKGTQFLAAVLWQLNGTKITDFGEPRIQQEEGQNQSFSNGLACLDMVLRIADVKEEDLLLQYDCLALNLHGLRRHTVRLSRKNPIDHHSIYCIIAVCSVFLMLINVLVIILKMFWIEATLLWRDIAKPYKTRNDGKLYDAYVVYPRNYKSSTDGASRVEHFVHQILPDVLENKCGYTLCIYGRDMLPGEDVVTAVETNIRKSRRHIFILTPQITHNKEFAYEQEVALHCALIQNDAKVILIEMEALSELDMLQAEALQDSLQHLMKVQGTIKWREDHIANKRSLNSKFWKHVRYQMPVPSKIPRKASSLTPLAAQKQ
An asterisk follows results filed as active; i = inactive; ! = repeats disagree.

SMILES	ST2 IL33 inh
NC(=O)C1CCCN(C2CC(=O)N(c3ccc(Br)cc3)C2=O)C1 (stereo unspecified)	i
O=C(NC[C@H]1O[C@@H](CO)[C@@H](O)[C@H]1N1CCN(c2ccccc2)CC1)c1cccc(F)c1	92%*
Cc1ccc(O)c(CN(C)Cc2nc3ccc(F)cc3[nH]2)c1	i
O=C(Nc1ccc(Cl)cn1)c1cnc(N2CCN(c3ccccn3)CC2)c2ccccc12	i
COc1ccc(Oc2coc3cc(OCc4ccc(Cl)cc4)ccc3c2=O)cc1	i
Cc1ccc(N2C(=O)S/C(=C\c3ccc(O)cc3)C2=O)cc1	i
CN(CCCc1cnn(C)c1)c1nc(-c2cccnc2)nc2c1cnn2C	30%*
Cc1nnc(-c2ccccc2-c2cccc(CN3CCOCC3)c2)o1	i
O=C1S/C(=C\c2ccccc2F)C(=O)N1CNc1cccc(F)c1	i
O=C(c1ccc([N+](=O)[O-])cc1)N(c1ccccn1)c1ccccn1	i
COc1cccc2cc(C(=O)NC(C)=O)c(=Nc3ccc(C(F)(F)F)cc3)oc12	i
CC1CCCN(CC(O)COc2ccc(C3CCCCC3)cc2)C1 (stereo unspecified)	i
CC(=O)c1ccccc1-c1ccc2ccccc2n1	i
O=C(C1CC1)N1CCC(Oc2cccc(C(=O)N3CC4C[C@@H]5CC3C[C@H](C4)C5)c2)CC1	i
O=C(CCc1ccsc1)NC1CC(=O)N(Cc2ccc(F)cc2)C1 (stereo unspecified)	i
O=C1CCC(=O)NCCCCCN(O)C(=O)CCC(=O)NCCCCCN(O)C(=O)CCC(=O)NCCCCCN1	39%*
COc1ccc(OCCSc2nc3ccccc3s2)cc1	i
COc1c(-c2ccc(O)c(O)c2)oc2cc(O)cc(O)c2c1=O	i
Cc1c(CN2CCCC(CCC(=O)Nc3ccccc3F)C2)[nH]c2c(C)cccc12 (stereo unspecified)	i
CCC(=O)N1CCc2cc(Br)cc(S(=O)(=O)Nc3cccc(Cl)c3)c21	i
O=C(CC(=O)c1ccc([N+](=O)[O-])cc1)c1ccccc1	i
Cc1ccc(N(Cc2ccccc2O)C(=O)CN2C(=O)c3ccccc3S2(=O)=O)cc1	i
CCn1nnnc1-c1ccc(OC)c(S(=O)(=O)Nc2c(C)n(C)n(-c3ccccc3)c2=O)c1	i
CCCC(=O)NCCCc1nc2ccccc2n1CC(C)C	i
O=[N+]([O-])C1=Cc2cc(Br)cc(Br)c2OC1c1ccc2c(c1)OCO2 (stereo unspecified)	60%*
SMILES	ST2 IL33 inh
COc1cc(NC(=O)CSc2nnc(-c3ccco3)c(-c3ccco3)n2)cc(OC)c1	31%*
O=C(c1cccc(F)c1)N1CCN(c2ccc(Cl)cc2)CC1	i
Nc1ccc2[nH]c3ccccc3c2c1	66%*
Cc1ccc(N(C(=O)c2ccccc2C)C2C=CS(=O)(=O)C2)cc1C (stereo unspecified)	i
O=S(=O)(Cc1noc([C@@H]2C[C@@H](O)CN2Cc2ccc(-c3ccccn3)cc2)n1)c1ccc(F)cc1	i
O=[N+]([O-])c1ccc2nc(/C=C/c3ccco3)[nH]c2c1	32%*
COc1ccc2nc3oc(C(=O)Nc4ccc5c(c4)OCCO5)cc3cc2c1	36%*
COc1ccc(Nc2cc(C)nc(Nc3ccc(NC(=O)CCCc4ccccc4)cc3)n2)cc1	31%*
O=C(Nc1ccc(NC(=O)c2cccc(S(=O)(=O)N3CCCCC3)c2)cc1)c1ccccc1	i
COc1ccc2cc3cc(C(=O)Nc4cccc(C#N)c4)sc3nc2c1	i
O=C(O)c1cccnc1CN1CCCCC1CCc1cccc(O)c1 (stereo unspecified)	i
Cc1cc([N+](=O)[O-])ccc1NC(=O)CC(C)c1ccccc1 (stereo unspecified)	i
COc1ccc(C(=O)Nc2ccc(N3CCCC3)cc2)cc1OC	35%*
Cn1c(=O)cc(SCC(=O)NCc2ccc3c(c2)OCO3)c2ccc(Cl)cc21	i
COc1ccc(CNc2oc(COc3ccc(Cl)cc3)nc2C#N)cc1	i
CC1CCC(NC(=O)C(NS(=O)(=O)c2ccc3c(c2)oc(=O)n3C)C(C)C)CC1 (stereo unspecified)	i
Cc1ccccc1OCCCN1CCOCC1	i
CCOc1cc(C(Nc2ccccn2)c2ccc3cccnc3c2O)ccc1O (stereo unspecified)	i
CC(=O)c1ccc(NC(=O)O[C@@H]2CO[C@H]3[C@@H]2OC[C@@H]3NC(=O)Nc2cccc(C#N)c2)cc1	i
CCCN1CCN(CCCNC(=O)c2ccc3nc4ccccc4c(=O)n3c2)CC1	i
CCOC(=O)CC1(NC(=O)[C@@H]2C[C@@H](N)CN2)CCCCC1	i
CCCCN(CC)C(=O)c1cccc(I)c1	i
Cc1ccc(C(=O)Nc2nc(-c3ccc(F)cc3)cs2)o1	i
Cn1cccc1C(=O)N[C@H]1C[C@@H]2C(=O)N[C@H]3CCN(C(=O)C4CCCC4)[C@@H]3C(=O)N2C1	i
COc1cccc(C=Nc2ccc(N=Cc3cccc(OC)c3OC)cc2)c1OC	i
SMILES	ST2 IL33 inh
c1ccc2c(CN3CCCCC3CCn3ccnc3)ccnc2c1 (stereo unspecified)	i
COc1cc2[nH]c(=O)n(Cc3ccccc3)c(=O)c2cc1OC	i
COC(=O)Oc1ccc2c(=O)c(Oc3ccc(C)cc3)coc2c1	30%*
CC(C)Cn1cc(C(=O)NC2CCCC2)c2c3ccccc3n(C)c2c1=O	i
COc1ccc(Nc2cc(C)nc(Nc3ccc(NC(=O)c4ccccc4OC)cc3)n2)cc1	39%*
O=C(NC1CCCCCCC1)c1cc(=O)[nH]c2ccc(S(=O)(=O)N3CCCC3)cc12	i
COc1ccccc1C(CCNCc1ccc(N(C)C)cc1)C1CCOC(C)(C)C1 (stereo unspecified)	i
COc1ccc(/C=C2/c3cc(C)ccc3-c3ncccc32)cc1	31%*
CN(CC1CCCO1)C(=O)c1coc(COc2ccc3c(c2)OCO3)n1 (stereo unspecified)	i
COc1ccc(-c2cc(C(=O)Nc3sc4c(c3C#N)CCC4)no2)cc1	i
O=C(CN1C(=O)/C(=C/c2ccccc2F)Sc2ccccc21)N1CCCCC1	39%*
CCOC(=O)C1(Cc2ccccc2)CCCN(Cc2cnc(N3CCOCC3)s2)C1 (stereo unspecified)	i
COc1ccc([N+](=O)[O-])cc1NC(=O)c1ccoc1C	i
COc1ccc(/C=C2/SC(N3CCN(C)CC3)=NC2=O)cc1OC	i
O=C(C[C@@H]1CCNC[C@@H]1Cc1cc(COc2ccccc2)on1)N1CCN(c2ccccc2)CC1	42%*
Cn1c(Cc2ccccc2)nnc1SCc1nc2ccccc2[nH]1	i
COc1ccc2cc3cc(C(=O)N4CCN(C)CC4)sc3nc2c1	i
CSc1nc2c(c(=O)[nH]1)C(c1ccncc1)C1=C(CC(C)(C)CC1=O)N2 (stereo unspecified)	i
CCC(Sc1nnc2c3ccccc3n(C)c2n1)C(=O)Nc1ccccc1C#N (stereo unspecified)	i
CC1CC(Nc2ncnc3nc[nH]c23)CC(C)(C)C1 (stereo unspecified)	i
OCC1CCCN1Cc1cccc(Cl)c1 (stereo unspecified)	i
CCNc1ccnc(-c2cccc3[nH]ccc23)n1	i
CC(C)C1Oc2ccc(Cl)cc2C2CC(c3cccs3)=NN21 (stereo unspecified)	34%*
COCCN(Cc1ccc(C)cc1)C(=O)c1cccc(C)n1	i
CCOc1ccc(C2CC(c3ccccc3OC)n3ncnc3N2)cc1 (stereo unspecified)	i
COc1ccc(CNC(=O)c2ccc(C)c(Cl)c2)cc1	i
COC(=O)[C@@H]1Cc2ncn(Cc3ccc(Cl)cc3)c2CN1C(=O)COc1ccccc1	i
COc1ccc(NC(=O)CN2C(=O)C(=O)c3ccccc32)c(OC)c1	i
